Test results from PubChem BioAssay (NCATS).
Inconclusive results are not listed. The call rests on the fitted dose curve; in most records, active means well fitted curve in either direction with a large enough effect (not every such curve was filed as active); inconclusive means small, poorly fitted or top-dose-only effect, or another doubt; inactive means flat fitted curve, though single readings scatter.

Assay: NFAT Signaling Pathway (AID 444);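 further: carbachol stimulus at about its EC50 of 1 µM final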
Details: Jurkat NFAT-bla M1, carbachol, beta-lactamase ratio, 5 h; at 7.69 µM (top of the series) unless noted
Procedure, shortened: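 Jurkat cells with NFAT-driven β-lactamase reporter and co-expressed M1 receptor, stimulated with carbachol (final 1 uM, ~EC50), compound titration, 5 h at 37 °C. CCF4 loaded 1 h at RT; 460/530 nm ratio gave %activity and AC50.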
On the % scale 0 is the no-effect control and ±100 the full control effect.

Activity change, negative = inhibition, inactive:
CN(C)C(=O)c1ccc(-c2cc(NCc3cccnc3)ncn2)cc1 21.1%
Cc1noc(C)c1-c1cc(NCc2cccnc2)ncn1 -0.73%
CN(C)c1ncc2nc(-c3cc(F)cc(F)c3)c(=O)n(CCC#N)c2n1 29.2%
c1nc(NC2CCNCC2)c2cc(-c3ccoc3)ccc2n1 12.3%
COc1ccc(-n2c(=O)c(-c3ccc(F)cc3)nc3cnc(N4CCOCC4)nc32)cc1 12.6%
Cc1noc(C)c1-c1nccc(N2CCOCC2)n1 4.77%
COc1ccccc1CCn1c(=O)c(-c2cccc(F)c2)nc2cncnc21 -17.1%
COCCn1c(=O)cnc2cnc(Oc3ccc(OC)cc3)nc21 -2.59%
O=c1c(-c2ccc(F)cc2)nc2cnc(Oc3ccccc3)nc2n1C1CC1 5.2%
COc1ccc(Oc2ncc3nc(C)c(=O)n(C[C@H]4CCCO4)c3n2)cc1 1.62%
COCCNc1nc(-c2ccccc2Cl)nc2ccccc12 7.18%
CN(C)c1ccc(-c2ccc3ncnc(N(C)C)c3c2)cc1 -14.1%
COCCn1c(=O)c(C)nc2cnc(N(C)C)nc21 13.3%
CC(=O)NCCNc1ncncc1-c1ccc(N(C)C)cc1 9.49%
COc1ccc(Oc2ncc3nc(-c4ccc(OC)cc4)c(=O)n(C)c3n2)cc1 -4.34%
CN1CCN(c2ccnc(-c3ccoc3)n2)CC1 -15.5%
Cc1ccccc1-c1nccc(NCc2cccs2)n1 1.22%
Cc1cccc(CNc2cc(-c3c(C)noc3C)ncn2)c1 -10.8%
O=c1cnc2cnc(Oc3cccc(Cl)c3)nc2n1C[C@H]1CCCO1 1.72%
CS(=O)(=O)Nc1cccc(-c2ccc3ncnc(NC4CC4)c3c2)c1 -15.5%
COc1ccc(-n2c(=O)cnc3cnc(N(C)C)nc32)cc1 15.7%
COc1cccc(Nc2ncc3nc(C)c(=O)n(C4CC4)c3n2)c1 5.07%
COc1ccc2[nH]cc(CCNc3ncnc4ccc(-c5cccnc5)cc34)c2c1 18.7%
CC(=O)NCCNc1ncnc2ccc(-c3ccoc3)cc12 17.6%
CNc1ncnc2ccc(-c3ccccc3CN(C)C)cc12 -2.46%
c1csc(CNc2ncnc3ccc(-c4ccoc4)cc23)c1 1.06%
COCCn1c(=O)c(C)nc2cnc(Oc3ccc(OC)cc3)nc21 7.53%
c1cncc(CNc2ncncc2-c2cccnc2)c1 1.94%
CN(C)C(=O)c1ccc(-c2cc(Nc3ccccc3)ncn2)cc1 4.63%
COCCNc1ncnc2ccc(-c3ccoc3)cc12 11.2%
COc1cccc(Cn2c(=O)cnc3cncnc32)c1 -18.4%
CCNc1ncc2nc(-c3cn(C)c4ccccc34)c(=O)n(C)c2n1 2.68%
COc1ccc(-c2nc3cnc(Oc4cccc(Cl)c4)nc3n(C3CC3)c2=O)cc1 -3.56%

Assay: Stat Signaling Pathway (AID 446);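 further: ME-180 cervical cancer cells given 40 pM IL-6 alongside compound; SIE-controlled beta-lactamase reporter measured as 460/530 nm FRET emission ratio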
Details: ME-180 SIE beta-lactamase reporter, IL-6 stimulated, 5 h; at 7.69 µM (top of the series) unless noted
Procedure, shortened: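 ME-180 SIE-bla cells; overnight plating; cpd + IL-6 40 pM, 5 h, 37 C; LiveBLAzer 2.5 h RT; 460/530 nm emission ratio. Normalized to 300 pM IL-6 and 125 nM JAK inhibitor controls.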

activity, negative = inhibition, inactive:
CN(C)C(=O)c1ccc(-c2cc(NCc3cccnc3)ncn2)cc1 21.7%
CN(C)c1ncc2nc(-c3cc(F)cc(F)c3)c(=O)n(CCC#N)c2n1 2.22%
c1nc(NC2CCNCC2)c2cc(-c3ccoc3)ccc2n1 -3%
Fc1ccc(Nc2ncncc2-c2ccccc2C(F)(F)F)cc1 23.6%
COc1ccc(-c2nc3cnc(Oc4ccccc4)nc3n(CCC#N)c2=O)cc1 -20%
Cc1noc(C)c1-c1nccc(N2CCOCC2)n1 14.5%
COc1ccccc1CCn1c(=O)c(-c2cccc(F)c2)nc2cncnc21 3.83%
COCCn1c(=O)cnc2cnc(Oc3ccc(OC)cc3)nc21 -5.99%
O=c1c(-c2ccc(F)cc2)nc2cnc(Oc3ccccc3)nc2n1C1CC1 -10.8%
COc1ccc(Oc2ncc3nc(C)c(=O)n(C[C@H]4CCCO4)c3n2)cc1 -14.8%
COCCNc1nc(-c2ccccc2Cl)nc2ccccc12 -3.65%
CN(C)c1ccc(-c2ccc3ncnc(N(C)C)c3c2)cc1 -0.741%
COCCn1c(=O)c(C)nc2cnc(N(C)C)nc21 -5.78%
COCCNc1ncnc2ccc(-c3cccc(NS(C)(=O)=O)c3)cc12 -4.92%
CC(=O)NCCNc1ncncc1-c1ccc(N(C)C)cc1 9.91%
COc1ccc(Oc2ncc3nc(-c4ccc(OC)cc4)c(=O)n(C)c3n2)cc1 -16.5%
CN1CCN(c2ccnc(-c3ccoc3)n2)CC1 11.2%
Cc1ccccc1-c1nccc(NCc2cccs2)n1 3.98%
Cc1cccc(CNc2cc(-c3c(C)noc3C)ncn2)c1 -4.88%
O=c1cnc2cnc(Oc3cccc(Cl)c3)nc2n1C[C@H]1CCCO1 -13.3%
CS(=O)(=O)Nc1cccc(-c2ccc3ncnc(NC4CC4)c3c2)c1 -20.6%
COc1ccc(-n2c(=O)cnc3cnc(N(C)C)nc32)cc1 -7.93%
COc1cccc(Nc2ncc3nc(C)c(=O)n(C4CC4)c3n2)c1 -13.4%
COc1ccc2[nH]cc(CCNc3ncnc4ccc(-c5cccnc5)cc34)c2c1 -10.2%
CC(=O)NCCNc1ncnc2ccc(-c3ccoc3)cc12 3.17%
CNc1ncnc2ccc(-c3ccccc3CN(C)C)cc12 -1.81%
c1csc(CNc2ncnc3ccc(-c4ccoc4)cc23)c1 -21%
COCCn1c(=O)c(C)nc2cnc(Oc3ccc(OC)cc3)nc21 -8.21%
c1cncc(CNc2ncncc2-c2cccnc2)c1 12.2%
CN(C)C(=O)c1ccc(-c2cc(Nc3ccccc3)ncn2)cc1 4.86%
COCCNc1ncnc2ccc(-c3ccoc3)cc12 -12.8%
COc1cccc(Cn2c(=O)cnc3cncnc32)c1 -2.31%
CCNc1ncc2nc(-c3cn(C)c4ccccc34)c(=O)n(C)c2n1 -2.13%
